Laboratory results published in PubChem BioAssay AID1009 (NMMLSC, 2008).
About 200 (0.11%) of roughly 190,000 compounds were called active. Many of the other results were omitted from the sample, so actives are more common in it than they were. Unmarked numbers belong to inactive results. Rule as the data show it: active = inhibition above about 40%.

Target: Induced myeloid leukemia cell differentiation protein Mcl-1 (Homo sapiens) (UniProt Q07820)
Assay: Mcl-1/Bim interaction disruptors – biochemical, bead-based flow cytometry, multiplex, primary screen (AID 1009);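 also: 0% = no compound tracer wells and 100% = peptide blocker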
Settings: Bim peptide-Mcl-1 binding, at 10 µM, hits give high values

Sequence of Induced myeloid leukemia cell differentiation protein Mcl-1 (Homo sapiens) (Q07820 whole entry, looked up): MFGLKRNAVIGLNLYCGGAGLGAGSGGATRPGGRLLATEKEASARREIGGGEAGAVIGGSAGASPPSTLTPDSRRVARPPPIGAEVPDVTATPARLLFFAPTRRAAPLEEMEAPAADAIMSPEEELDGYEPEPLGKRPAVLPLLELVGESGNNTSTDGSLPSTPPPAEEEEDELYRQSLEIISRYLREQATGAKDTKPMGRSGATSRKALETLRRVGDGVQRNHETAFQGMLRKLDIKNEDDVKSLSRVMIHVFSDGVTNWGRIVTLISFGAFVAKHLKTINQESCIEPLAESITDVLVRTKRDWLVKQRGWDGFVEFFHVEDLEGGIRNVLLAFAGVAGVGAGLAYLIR

Compound	inhibition
C/C(=N/OC(=O)c1c(-c2c(F)cccc2Cl)noc1C)c1cnccn1	-2%
N#C/C(C(=S)Nc1ccccc1)=C1/NN=C(N2CCOCC2)N1c1ccccc1	0%
O=C(O)Cc1ccc(NCc2ccccc2Cl)cc1	-2%
Cc1ccc(OCC(=O)OC(C)CN(C)Cc2ccccc2)cc1 (configuration not stated)	0%
O=C(CCSc1ccccc1)N1CCN(c2ccccc2F)CC1	-2%
c1ccc2sc(NN=C3CCCC3)nc2c1	0%
CCOC(=O)c1sc(=NC(=O)/C=C/c2cccs2)n(C)c1C	3%
CC(=O)N/N=C/c1cc2c(cc1[N+](=O)[O-])OCO2	-2%
CSc1ccc(/C=C/C(=O)NC23CC4CC(CC(C4)C2)C3)cc1	-2%
COc1cc(NC(=O)COC(=O)c2cnc(C)cn2)c(C)cc1[N+](=O)[O-]	0%
COCCn1c(=NC(=O)c2ccccc2[N+](=O)[O-])sc2cc(S(C)(=O)=O)ccc21	-2%
CCc1[nH]nc(C(=O)N2CCCC(CNS(=O)(=O)c3cccs3)C2)c1C (configuration not stated)	0%
CCOC(=O)N1CCC(c2cc(=O)n(-c3ccccc3)[nH]2)CC1	42% (active)
O=C(NCCCN1CCOCC1)c1ccccc1NS(=O)(=O)c1ccc(F)cc1	3%
Cc1cc(=O)oc2c1c(C)nn2-c1ccc(Cl)cc1	2%
Cc1nnsc1C(=O)N/N=C/c1cccc(C(F)(F)F)c1	-2%
COc1ccc(CC(NC(C)=O)C(=O)NC2CCN(C(=O)C3CC3)CC2)cc1OC (configuration not stated)	1%
O=C(c1ccc(OC2CCN(Cc3ccccn3)CC2)cc1)N1CCCCCC1	-4%
COCCNC(=O)CCCn1c(=O)c2ccccc2n(Cc2cccc([N+](=O)[O-])c2)c1=O	0%
CCCn1c(C(O)c2ccc(OCC)cc2)nc2ccccc21 (configuration not stated)	0%
COc1ccccc1NC(=O)C[n+]1ccccc1	0%

Compound	inhibition
CCO[C@H]1OC(C(=O)N2CCCCCCC2)=C[C@@H](c2ccc(C(F)(F)F)cc2)[C@@H]1CCCO	-4%
O=C1CS(=O)CN1c1ccc(Oc2ccccc2)cc1 (configuration not stated)	0%
O=C(NCc1ccc(F)cc1)C(c1ccccc1)N(C(=O)c1csnn1)C1CC1 (configuration not stated)	-1%
COc1cc(NC(=S)N2CCCC(C)C2)c(OC)cc1Cl (configuration not stated)	-5%
CC1(C)CN(c2ccc(-c3ccnc4ncnn34)cc2)C1=O	-1%
COc1ccc(/C=N/OCC(=O)N(Cc2ccccc2)c2ccccc2C(=O)O)cc1	-1%
CCOc1cccc(/C=C/c2ccc3ccccc3n2)c1OC(C)=O	0%
COc1ccc(-c2nc(CN3CCN(c4ncccn4)CC3)c(C)o2)cc1C	-2%
Cc1ccc(C)c(Cn2cnc3c(oc4ccccc43)c2=O)c1	-1%
CN(CC(=O)NC1CCCC1)S(=O)(=O)c1cnc[nH]1	-8%
Cc1cc(OCCN2CCCC2)cc(C(C)C)c1	-3%
CCOCC(=O)Nc1ncc(S(=O)(=O)c2ccc([N+](=O)[O-])cc2)s1	0%
Cc1cc(NC(=O)CN2C(=O)NC(CCc3ccccc3)C2=O)no1 (configuration not stated)	-1%
O=C(CC1SC(=Nc2ccccc2)N(Cc2ccccn2)C1=O)Nc1cccc(Cl)c1 (configuration not stated)	2%
O=C(COC(=O)CCCSc1nc2ccccc2[nH]1)Nc1ccc(Oc2ccccc2)cc1	2%
Cc1cccc(C(=O)OCC(=O)NCC(C)C)c1O	4%
Fc1ccccc1CNC(=S)Nc1ccc(Cl)cc1	-14%
CCCNC(=O)NC(=O)COC(=O)CC(NC(N)=O)c1ccc(Cl)cc1 (configuration not stated)	-8%
CCOC(=O)/C(C#N)=C/c1ccc(N2CCCCC2)cc1	0%
CSc1nc2nc(-c3cccc(C(F)(F)F)c3)ccn2n1	5%
CCCn1c(C(O)c2cc(OC)ccc2OC)nc2ccccc21 (configuration not stated)	80% (active)

Compound	inhibition
CSc1ccc(CN2C(=O)NC3(CCCCCC3)C2=O)cc1	3%
CCOC(=O)CN1CCC(c2ccccc2)CC1	2%
O=C(/C=C/c1cnc2ccccc2n1)NC1CCCCCC1	-22%
CN(C)c1ccc(C(CC(=O)O)C(=O)O)cc1 (configuration not stated)	-1%
COc1ccc(CN(C)C(=S)Nc2ccc(Cl)cc2Cl)cc1	1%
O=C(CCN1C(=O)c2ccccc2C1=O)C1=NN[C@@H]2C(=O)N(c3ccc(F)cc3)C(=O)[C@H]12	-3%
CC(C)C(=O)NCc1cc(-c2ccc(Cl)cc2)no1	-2%
COc1cccc(NC(=O)CS(=O)(=O)c2cn(CC(=O)N3CCOCC3)c3ccccc23)c1	1%
CC(=O)NC(NC(=S)Nc1c(C)n(C)n(-c2ccccc2)c1=O)C(Cl)(Cl)Cl (configuration not stated)	0%
CCN(CC)S(=O)(=O)c1ccc(N2CCOCC2)c(NC(=O)C2COc3ccccc3O2)c1 (configuration not stated)	2%
COC(=O)C1=C(C)N(C(C)c2ccccc2)C(=O)/C1=C\c1ccco1 (configuration not stated)	-2%
COCCNC(=O)NC(=O)COC(=O)C1(c2ccc(Cl)cc2)CC1	0%
Cc1cc(NC(=O)CSCc2ccccc2C)no1	0%
Cc1ccc(S(=O)(=O)N(C)C)cc1NC(=O)COC(=O)C1COc2ccccc2O1 (configuration not stated)	3%
CCCCN(CC)CCNC(=O)CCNC(=O)Cn1ccc2ccccc2c1=O	-4%
CC(C)(C)NC(=O)c1ccc(Cn2cc(C(F)(F)F)ccc2=O)cc1	-1%
C=C(C)C1CC=C(C)/C(=N\NC(=O)CNc2ccccc2OC)C1 (configuration not stated)	0%
CCCCC1S/C(=N/N=C/c2cccs2)NC1=O (configuration not stated)	-1%
Cc1ccc(Cl)cc1NC(=O)c1ccccn1	-2%
Oc1ccc(-c2nncn2-c2ccccc2)cc1	0%
